{"source": "ChEMBL document CHEMBL2218924", "about": "“A broad activity screen in support of a chemogenomic map for kinase signalling research and drug discovery” (Biochem J, 2013)", "data": [{"biological_target": "T1, Tyrosine-protein kinase ZAP-70 (Homo sapiens) (UniProt P43403)", "T1 sequence (whole entry)": "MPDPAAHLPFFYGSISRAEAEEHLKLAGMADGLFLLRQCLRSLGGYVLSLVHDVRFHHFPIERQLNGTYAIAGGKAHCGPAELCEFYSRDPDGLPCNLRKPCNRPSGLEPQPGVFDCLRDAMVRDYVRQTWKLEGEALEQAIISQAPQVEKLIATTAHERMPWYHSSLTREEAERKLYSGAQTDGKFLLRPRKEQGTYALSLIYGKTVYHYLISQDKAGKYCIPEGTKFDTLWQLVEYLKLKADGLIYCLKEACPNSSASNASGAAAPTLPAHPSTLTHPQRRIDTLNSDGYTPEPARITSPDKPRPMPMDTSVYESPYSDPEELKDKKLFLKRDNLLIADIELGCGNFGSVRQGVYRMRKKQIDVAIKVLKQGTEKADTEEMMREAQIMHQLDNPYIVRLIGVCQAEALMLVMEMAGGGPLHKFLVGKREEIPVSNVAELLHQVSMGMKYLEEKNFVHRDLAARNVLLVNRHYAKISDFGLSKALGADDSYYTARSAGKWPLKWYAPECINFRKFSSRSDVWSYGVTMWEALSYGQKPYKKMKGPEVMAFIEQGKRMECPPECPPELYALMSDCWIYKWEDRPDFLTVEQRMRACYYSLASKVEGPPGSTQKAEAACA", "details": "at 10 µM", "units": {"residual activity": "%"}, "values": [{"smiles": "O=C1NC(=O)/C(=C\\c2ccc3nccnc3c2)S1", "residual activity": 94}, {"smiles": "O=c1cc(N2CCNCC2)oc2c(-c3ccccc3)cccc12", "residual activity": 99}, {"smiles": "CCC(=O)Nc1ccc2ncnc(Nc3cccc(Br)c3)c2c1", "residual activity": 109}, {"smiles": "Cc1nc(-c2ccccc2)c(-c2ccncc2)o1", "residual activity": 135}, {"smiles": "COc1ccc(OC)c2c(=S)c3ccccc3[nH]c12", "residual activity": 88}, {"smiles": "Oc1n[nH]c2nnc(-c3c(-c4ccccc4)nn4ccccc34)cc12", "residual activity": 99}, {"smiles": "N#C/C(=C\\c1ccc(O)c(O)c1)C(=O)NCc1ccccc1", "residual activity": 129}, {"smiles": "COc1ccc2c(c1)c(C1=C(c3c[nH]c4ccccc34)C(=O)NC1=O)cn2CCCN(C)C", "residual activity": 120}, {"smiles": "N#C/C(=C(\\N)Sc1ccc(N)cc1)c1ccccc1C(F)(F)F", "residual activity": 101}, {"smiles": "Cc1ccc(S(=O)(=O)/C=C/C#N)cc1", "residual activity": 118}, {"smiles": "CCOc1cc2ncnc(Nc3cccc(Br)c3)c2cc1OCC", "residual activity": 119}, {"smiles": "Oc1ccc(-c2nc(-c3ccc(F)cc3)c(-c3ccncc3)[nH]2)cc1", "residual activity": 119}, {"smiles": "CC(C)n1cnc2/c(=N/c3cccc(Cl)c3)nc(NCCO)[nH]c21", "residual activity": 117}, {"smiles": "Cc1nc2cc3nc(-c4cccs4)cnc3cc2n1C", "residual activity": 115}, {"smiles": "CO[C@H]1C[C@@H]2CC[C@@H](C)[C@@](O)(O2)C(=O)C(=O)N2CCCC[C@H]2C(=O)O[C@H]([C@H](C)C[C@@H]2CC[C@@H](O)[C@H](OC)C2)CC(=O)[C@H](C)/C=C(\\C)[C@@H](O)[C@@H](OC)C(=O)[C@H](C)C[C@H](C)/C=C/C=C/C=C/1C", "residual activity": 121}]}]}
